Data taken from the supplement of paper PMC6555819.

Legend:
Assay in all cases: PBM binding z-score (relative to random genomic background probes); higher = stronger binding; sequences stand for … in GC…GCGATTGACAGCGTAGAATGAAGG
[1] = test system: RARb homodimer (NR concentration 270 nM)
How it was run: (§1)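 Binding z-scores take random background probes as their reference. They come from custom Agilent 4×180K protein-binding microarrays incubated 1 h with ligand-free nuclear receptor dimers, with antibodies against each partner (one per run) detecting binding. Scanned fluorescence was regression-normalized.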

[2] = test system: RARg:RXRa (NR concentration 270 nM, RXRa partner concentration 90 nM)
How it was run: as §1

[3] = test system: RARg homodimer (NR concentration 270 nM)
How it was run: as §1

[4] = test system: RXRa DBDmut IVT, anti-RXR (DBD mutation: RXRa K156A/R161A, NR concentration 90 nM)
How it was run: as §1

[5] = test system: RXRa homodimer (NR concentration 180 nM)
How it was run: as §1

[6] = test system: THRa:RXRa (NR concentration 90 nM, RXRa partner concentration 90 nM)
How it was run: as §1

[7] = test system: THRa homodimer (NR concentration 90 nM)
How it was run: as §1

[8] = test system: VDR:RXRa (NR concentration 270 nM, RXRa partner concentration 90 nM)
How it was run: as §1

[9] = test system: VDR homodimer (NR concentration 270 nM)
How it was run: as §1

| Sequence | PBM binding z-score [1] | PBM binding z-score [2] | PBM binding z-score [3] | PBM binding z-score [4] | PBM binding z-score [5] | PBM binding z-score [6] | PBM binding z-score [7] | PBM binding z-score [8] | PBM binding z-score [9] |
| --- | --- | --- | --- | --- | --- | --- | --- | --- | --- |
| AGTCAAACTTCACTAGGTAACGTAAGATTCAGCT | -0.374 | 0.121 | 0.346 | 0.238 | -0.0168 | 0.342 | 0.203 | -0.0334 | -0.395 |
| CAAACTAGGTCACCGGCAGGTCAAAGTCCGCATG | 5.08 | 7.9 | 7.05 | 2.05 | 6.42 | 4.37 | 3.02 | 5.36 | 2.72 |
| GCATATAGGTAATACAAGGTGCAAGTCCGATTGT | -0.0695 | 0.291 | 0.14 | 0.314 | 0.27 | 1.52 | -0.516 | 0.355 | 0.533 |
| CATACAGAGTCAGCTAGGCCAGAGTAGGGACGGC | -0.0712 | -0.273 | 0.105 | -0.231 | -0.193 | -0.152 | -0.18 | -0.518 | -0.481 |
| TGAATGAGGTTAAAGATAAGGGAACGTGGCGTCG | 0.5 | 2.21 | 1.32 | 1.25 | 2.88 | 2.37 | 0.283 | 1.36 | 0.766 |
| AGTCAAAGTTCAGGACGAGGTAACATAAAGCACG | 3.26 | 4.89 | 4.71 | 3.19 | 3.25 | 3.73 | 1.55 | 3.13 | 2.24 |
| CAAACTTGGTCACGAAAGGTCAAAGTCGAATGAC | 4.71 | 6.15 | 6.2 | 1.4 | 7.01 | 4.07 | 0.947 | 5.37 | 3.11 |
| AGAATGCGGTTATACGTAGATCAGGGAAGAAAGT | -0.25 | 0.0152 | -0.0583 | -0.501 | 0.067 | -0.31 | -0.634 | -0.334 | -0.661 |
| CATACTGGGCCATCAGGTCATTGATATCAACGTT | 2.78 | 2.53 | 2.08 | 0.904 | 1.61 | 3.29 | 3.27 | 2.28 | 2.38 |
| CCTATTAGTTGACCATAAGGCCAACCGAAGCTCG | 1.68 | 0.941 | 0.942 | 0.893 | 0.779 | 2 | 1.89 | 0.724 | 1.06 |
| GCATATGGGTAATACAAGGTGAAAGTCCGATTGT | 0.725 | 0.405 | 0.402 | 0.208 | 0.486 | 3.98 | 0.841 | 0.212 | 0.115 |
| GGAACGACGGCATTCGAGTTGATAGCATGGCGAT | -1.09 | -0.451 | -0.127 | -0.144 | -0.39 | -0.124 | -1.19 | -0.42 | -0.259 |
| TCTGCTAGGTCAACGATGGCCAGCTAATCTGCTA | 2.85 | 3.75 | 4.72 | 0.868 | 2.35 | 2.6 | 0.486 | 1.13 | -0.708 |
| CCTAGTTGGTCAAGGTCACACAGGCTATAGGTAC | 4.45 | 4.8 | 5.13 | 2.24 | 4.86 | 4.16 | 4.07 | 4.72 | 4.27 |
| GCTGCTAGGTCAACTGATGGTCAGATAAAGCTCG | 3.52 | 5.33 | 5.41 | 1.79 | 3.01 | 2.9 | 1.07 | 1.82 | 0.346 |
| GCATATAGGTAATACATGGTGAAAGTCCGATTGT | -0.181 | 0.00391 | 0.437 | 0.319 | 0.441 | 0.327 | -0.218 | -0.0137 | 0.32 |
| CTACCAAGGGGAACAAGGTCGTTGATTACTATTC | 1.09 | 0.406 | 0.334 | 0.885 | 0.759 | 1.76 | 1 | 3.86 | 2 |
| CCTAGCAGGCCAATCTGGGTCACTCAGGGCTTGA | 2.15 | 0.923 | 1.06 | 0.0967 | 0.498 | 3.58 | 0.158 | 0.721 | -0.303 |
| CCGACTGGGGCAAAAGGTTACCATAAGCCAGCCC | 3.28 | 3.72 | 2.32 | 0.0121 | 2.71 | 1.44 | -0.187 | 1.08 | -0.455 |
| CCTTCTAGGTCATGGTCAGCTAATCTACAGTATG | 3.46 | 4.02 | 5.08 | 2.02 | 3.37 | 3.45 | 2.5 | 2.07 | 0.794 |
| ATATGTAGGTTATCGGGTCATCCAGTTTGCGCAT | 3.46 | 3.7 | 2.8 | 1.33 | 3.78 | 3.68 | 3.07 | 5.43 | 3.89 |
| TCGAGTAGGTTACCAATGGGGCATTCGGCTTTCT | 0.464 | 1.01 | 0.0889 | 0.423 | 0.335 | -0.119 | -0.584 | 0.0858 | -0.411 |
| ATCGAAAGGTCGACGAGGTGAGTAGACACCGTTT | 2.83 | 4.43 | 3.75 | 0.736 | 4.27 | 3.85 | 0.861 | 5.23 | 0.955 |
| CAACCTAGGTCACAGAGGTCAAAGTCCGTGCGTA | 5.82 | 7.61 | 7.92 | 3.68 | 8.52 | 4.55 | 3.1 | 8.21 | 7.57 |
| CTCGAAAGGTCGCGCTCAGGTGAGTATACCAAAC | 3.47 | 5.54 | 4.9 | 2.28 | 5.79 | 4.23 | 1.01 | 3.55 | 1.35 |
| GCTTCTAGATCAAGGTTAAGAAAGACTAAGCTAA | 0.106 | 0.25 | 0.347 | 0.0774 | 0.547 | 1.16 | -0.453 | 0.384 | -0.36 |

| Sequence | PBM binding z-score [1] | PBM binding z-score [2] | PBM binding z-score [3] | PBM binding z-score [4] | PBM binding z-score [5] | PBM binding z-score [6] | PBM binding z-score [7] | PBM binding z-score [8] | PBM binding z-score [9] |
| --- | --- | --- | --- | --- | --- | --- | --- | --- | --- |
| CGTCCAAGGTCAGCAGGTTAGTGAAAGCGACGTG | 4 | 5.37 | 6.05 | 2.64 | 4.17 | 3.57 | 2.06 | 4.07 | 1.76 |
| CCAGACAGGTGAGAAGGTTACTCAGCCTCGATTA | 1.63 | 1.67 | 1.13 | 0.518 | 1 | 0.657 | 0.115 | 0.635 | 0.152 |
| TAGCCTAGGTCTTGGGCCAGTATACCACGCGAAC | 0.192 | -0.191 | -0.198 | -0.835 | -0.0837 | 0.0232 | 0.0319 | -0.455 | -0.506 |
| TATACAGAGTCAAAGGCCAGAGTACGAATGTCGA | 0.843 | 0.902 | 1.01 | -0.862 | 1.03 | -0.0396 | -0.776 | 0.241 | 0.0199 |
| ATCGAAAGGTTGAGGTGAGTATAGAGAAAGGGAA | 1.24 | 1.39 | 1.25 | -0.21 | 1.16 | 2.38 | 1.27 | 0.543 | 0.34 |
| TGTAAAAGTTCAAAGGTAACGTAAGTATCCACAC | 3.5 | 5.35 | 5.12 | 4.06 | 6.28 | 3.53 | 0.192 | 4.65 | 2.83 |
| CCTTACGGGTCACCAGGTTATAGCACGACGAGCG | 3.75 | 5.68 | 5.33 | 0.805 | 6.06 | 3.45 | 0.878 | 4.64 | 1.09 |
| GCTCGGAGGACAAGGTCAGTGCTTTGTCCGTAGA | 3.23 | 2.82 | 3.65 | 0.477 | 1.29 | 2.77 | 1.49 | 1.19 | 0.406 |
| ACTATTATTTGACTTAGGGCAACCGATACGACGC | 1.2 | 1.18 | 1.35 | 1.24 | 0.818 | 1.18 | 1.52 | 0.993 | 1.41 |
| TCTATTAGTTGATTGGGGCAACCGAAACAGCGGA | 0.682 | 0.564 | 0.336 | 1.34 | 0.882 | 0.545 | 0.527 | 0.952 | 0.77 |
| CAAAGTAGGTCAAAGGTCAAAGTCGAGCCAACCA | 5.32 | 8.87 | 7.72 | 3.17 | 10.4 | 4.54 | 1.22 | 6.63 | 3.8 |
| AGAATGAGGTTATACGTAGCTCAGGGAAGAAAGT | 0.301 | 1.29 | 0.944 | 1.7 | 1.86 | 1.81 | 0.226 | 1.2 | 0.643 |
| GGAACGCGGGCATTCGAGTTGATAGCATGGCGAT | -0.894 | -0.144 | -0.0858 | 0.211 | -0.381 | 0.468 | -1.25 | -0.234 | 0.00818 |
| GAGACAGGGTCAGCTAGAGGCCAGAGTATGGAAA | 3.05 | 6.57 | 4.77 | 1.03 | 4.3 | 3.06 | 0.161 | 3.22 | 0.581 |
| GGAACGAGGGCATAGTTGATAGCATCTGTCGACG | 0.536 | 0.949 | 1.22 | 2.25 | 1.02 | 0.72 | -0.185 | 0.655 | 1.18 |
| TCTGCTAGGGCAGTTGGTCAGCTAACGAGCTGCC | 0.33 | -0.0411 | 0.49 | -0.0574 | -0.74 | -0.754 | -0.968 | -0.663 | -1.08 |
| TGTCGGAGGACACGAAGGTCAGAGCTTTCCAGAG | 3.4 | 3.38 | 4.14 | -0.488 | 1.8 | 2.92 | 0.651 | 2.42 | 0.981 |
| CTACCAAGGTGAACAAGGTCGTTGCTTACTATTC | 2.09 | 1.83 | 1.34 | 1.73 | 2.12 | 3.15 | 2.03 | 6.16 | 2.89 |
| CCTCGGAGGACAGAAGGTCAGAGTTGTCCGCTTT | 3.6 | 3.24 | 2.91 | 0.56 | 1.73 | 2.08 | 0.133 | 1.12 | 0.396 |
| GCTAGCTGGTCAGTAAAAGGTCACACACCGGTCG | 4.99 | 5.88 | 4.93 | 0.376 | 5.62 | 3.34 | 1.36 | 3.52 | 1.37 |
| CCTACCGGGCCAAAAAGGTCATTGATGCCGATAA | 4.59 | 4.5 | 3.96 | 0.185 | 4.6 | 3.29 | 1.04 | 5.13 | 3.13 |
| ATCTCAAGGTAAAGATAGTTCAGTGAATGCAAAT | 0.976 | 1.03 | 1.11 | 0.292 | 0.564 | 1.53 | 0.311 | 1.37 | 0.351 |
| CGAACTAGGTCAGAACAGGACAGGGAAGGATGAT | 2.37 | 2.58 | 2.91 | 0.62 | 1.26 | 3.92 | 0.578 | 0.511 | 0.472 |
| CCTAGCAGGCCAATCCGGGTCACTCAAGGCTTGA | 2.35 | 1.67 | 1.42 | 0.0497 | 1.65 | 4.38 | 1.72 | 2 | 0.638 |
| CCTACTGGGCCAAAAAGGTCACTGATGCCGATAA | 4.56 | 4.77 | 4.86 | 0.0179 | 4.83 | 3.07 | 0.702 | 4.5 | 1.53 |
| CGTCAAAGTTCAAATAAGGTAACGTAAAGCACGC | 4.02 | 5.64 | 6.52 | 4.78 | 5.4 | 5.07 | 2.01 | 4.74 | 4.33 |
